How the values were obtained:
[1] = target: CDK3/Cyclin E (Homo sapiens) (UniProt P24864+Q00526); conditions: at 1 µM;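 further: each figure is a mean percent inhibition of the CDK3/cyclin E complex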
[2] = target: Cyclin-dependent kinase 4 (Homo sapiens) (UniProt P11802); conditions: at 0.1 µM
[3] = target: Cyclin-dependent kinase 4 (Homo sapiens) (UniProt P11802); conditions: at 1 µM
[4] = target: Cyclin-dependent kinase 5 (Homo sapiens) (UniProt Q00535); conditions: at 0.1 µM
[5] = target: Cyclin-dependent kinase 5 (Homo sapiens) (UniProt Q00535); conditions: at 1 µM
[6] = target: Cyclin-dependent kinase 6 (Homo sapiens) (UniProt Q00534); conditions: at 0.1 µM
Sequence of Cyclin-dependent kinase 6 (Homo sapiens) (Q00534 whole entry): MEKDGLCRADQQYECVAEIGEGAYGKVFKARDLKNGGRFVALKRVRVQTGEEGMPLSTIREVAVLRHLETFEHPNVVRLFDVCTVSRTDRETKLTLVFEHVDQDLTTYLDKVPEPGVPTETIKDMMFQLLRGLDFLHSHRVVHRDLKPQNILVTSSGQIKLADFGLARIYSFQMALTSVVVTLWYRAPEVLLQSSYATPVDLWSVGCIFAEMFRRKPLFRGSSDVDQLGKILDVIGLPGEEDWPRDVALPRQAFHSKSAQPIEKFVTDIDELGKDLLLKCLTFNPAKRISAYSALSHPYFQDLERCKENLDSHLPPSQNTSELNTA

[7] = target: Cyclin-dependent kinase 6 (Homo sapiens) (UniProt Q00534); conditions: at 1 µM
[8] = target: Dual specificity protein kinase CLK2 (Homo sapiens) (UniProt P49760); conditions: at 0.1 µM
Sequence of Dual specificity protein kinase CLK2 (Homo sapiens) (P49760 whole entry, looked up): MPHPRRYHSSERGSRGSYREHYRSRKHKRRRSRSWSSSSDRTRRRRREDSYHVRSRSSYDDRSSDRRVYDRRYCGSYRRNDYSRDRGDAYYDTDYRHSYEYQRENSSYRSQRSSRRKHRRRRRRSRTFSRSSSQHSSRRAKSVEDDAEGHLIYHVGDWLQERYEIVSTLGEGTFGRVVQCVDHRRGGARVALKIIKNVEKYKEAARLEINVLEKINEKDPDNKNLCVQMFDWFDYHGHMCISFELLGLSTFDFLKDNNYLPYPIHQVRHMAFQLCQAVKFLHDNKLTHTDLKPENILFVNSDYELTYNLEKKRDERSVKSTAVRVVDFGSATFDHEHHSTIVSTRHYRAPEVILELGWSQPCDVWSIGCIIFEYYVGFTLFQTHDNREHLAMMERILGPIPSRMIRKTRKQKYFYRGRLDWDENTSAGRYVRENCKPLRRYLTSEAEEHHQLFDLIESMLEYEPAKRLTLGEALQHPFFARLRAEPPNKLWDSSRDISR

[9] = target: Dual specificity protein kinase CLK2 (Homo sapiens) (UniProt P49760); conditions: at 1 µM
[10] = target: Dual specificity protein kinase CLK3 (Homo sapiens) (UniProt P49761); conditions: at 0.1 µM
Sequence of Dual specificity protein kinase CLK3 (Homo sapiens) (P49761 whole entry, looked up): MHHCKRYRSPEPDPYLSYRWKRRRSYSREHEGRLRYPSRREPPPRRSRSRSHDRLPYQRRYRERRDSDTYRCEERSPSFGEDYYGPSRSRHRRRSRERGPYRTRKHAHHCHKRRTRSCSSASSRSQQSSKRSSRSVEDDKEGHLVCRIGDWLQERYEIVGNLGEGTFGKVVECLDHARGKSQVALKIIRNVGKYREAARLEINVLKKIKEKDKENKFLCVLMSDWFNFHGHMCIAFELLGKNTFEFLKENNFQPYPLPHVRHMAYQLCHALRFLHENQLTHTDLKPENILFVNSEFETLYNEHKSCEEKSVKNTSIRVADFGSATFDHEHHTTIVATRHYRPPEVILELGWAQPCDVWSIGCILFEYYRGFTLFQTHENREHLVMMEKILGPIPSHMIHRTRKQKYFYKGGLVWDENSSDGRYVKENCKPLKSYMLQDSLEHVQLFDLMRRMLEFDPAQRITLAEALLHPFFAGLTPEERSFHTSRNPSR

Sequence of Cyclin-dependent kinase 4 (Homo sapiens) (P11802 whole entry): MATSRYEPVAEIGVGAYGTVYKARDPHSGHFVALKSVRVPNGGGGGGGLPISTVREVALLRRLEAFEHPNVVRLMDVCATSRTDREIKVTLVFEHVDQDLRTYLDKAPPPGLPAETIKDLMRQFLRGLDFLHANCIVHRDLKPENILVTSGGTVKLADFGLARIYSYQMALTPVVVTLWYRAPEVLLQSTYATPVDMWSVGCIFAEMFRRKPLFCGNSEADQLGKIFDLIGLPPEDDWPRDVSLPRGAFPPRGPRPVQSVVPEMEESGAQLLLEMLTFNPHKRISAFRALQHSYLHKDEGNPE
Sequence of CDK3/Cyclin E (Homo sapiens) (P24864 whole entry, looked up): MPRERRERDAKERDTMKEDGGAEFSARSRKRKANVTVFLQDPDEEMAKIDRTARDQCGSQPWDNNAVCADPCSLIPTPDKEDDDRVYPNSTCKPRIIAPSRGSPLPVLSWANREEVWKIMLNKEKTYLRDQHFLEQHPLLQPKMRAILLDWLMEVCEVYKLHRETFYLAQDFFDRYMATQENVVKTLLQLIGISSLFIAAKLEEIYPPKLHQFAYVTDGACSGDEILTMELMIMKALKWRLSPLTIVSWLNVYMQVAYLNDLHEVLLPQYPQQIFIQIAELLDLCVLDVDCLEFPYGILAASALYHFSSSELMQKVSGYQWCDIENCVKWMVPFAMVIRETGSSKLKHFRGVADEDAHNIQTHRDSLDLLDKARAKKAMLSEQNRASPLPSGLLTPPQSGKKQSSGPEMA
Sequence of CDK3/Cyclin E (Homo sapiens) (Q00526 whole entry, looked up): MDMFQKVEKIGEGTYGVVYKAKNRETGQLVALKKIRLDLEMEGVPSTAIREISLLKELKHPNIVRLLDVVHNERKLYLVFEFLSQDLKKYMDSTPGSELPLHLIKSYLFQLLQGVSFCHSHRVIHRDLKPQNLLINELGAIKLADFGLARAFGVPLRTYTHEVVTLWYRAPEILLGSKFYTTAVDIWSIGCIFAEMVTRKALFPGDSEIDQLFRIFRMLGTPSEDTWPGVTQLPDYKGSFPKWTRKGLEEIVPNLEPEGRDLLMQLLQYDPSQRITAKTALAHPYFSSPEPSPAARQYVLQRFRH
Sequence of Cyclin-dependent kinase 5 (Homo sapiens) (Q00535 whole entry, looked up): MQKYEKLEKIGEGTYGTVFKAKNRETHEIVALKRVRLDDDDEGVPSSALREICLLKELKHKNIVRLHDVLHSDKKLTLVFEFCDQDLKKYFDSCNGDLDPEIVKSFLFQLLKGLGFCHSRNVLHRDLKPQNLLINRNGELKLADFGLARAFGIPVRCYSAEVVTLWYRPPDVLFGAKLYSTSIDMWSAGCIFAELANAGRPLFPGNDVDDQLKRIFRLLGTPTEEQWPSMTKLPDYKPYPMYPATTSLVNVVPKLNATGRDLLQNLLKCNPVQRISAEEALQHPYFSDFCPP

| SMILES | inhibition [1] [%] | inhibition [2] [%] | inhibition [3] [%] | inhibition [4] [%] | inhibition [5] [%] | inhibition [6] [%] | inhibition [7] [%] | inhibition [8] [%] | inhibition [9] [%] | inhibition [10] [%] |
| --- | --- | --- | --- | --- | --- | --- | --- | --- | --- | --- |
| Cn1cc(C=C2C(=O)Nc3cccnc32)c2ccccc21 | 3.36 | 4.89 | 11 | 5.57 | 7.28 | 1.04 | 8.56 | 3.28 | 13.7 | 0.62 |
| CCn1c(-c2nonc2N)nc2c(C#CC(C)(C)O)nc(OC[C@@H](N)c3ccccc3)cc21 | 0.99 | -0.22 | 0.8 | 0.35 | 0.49 | -0.27 | -0.99 | 0.81 | 2.4 | -0.31 |
| CNC(=O)c1cncc(/C=C/c2c(Cl)cccc2Cl)c1 | -3.08 | 0.86 | 3.96 | -2.57 | -0.63 | -5.76 | -5.69 | 2.47 | 5.66 | -3.56 |
| COc1cc2ncn(-c3cc(O[C@@H](C)c4ccccc4Cl)c(C(N)=O)s3)c2cc1OC | -0.13 | 2.39 | 4.14 | 0.19 | 2.21 | -0.46 | 1.56 | 0.33 | 0.86 | 0.71 |
| Cc1cc(O)cc(C)c1/C=C/c1cncc(-c2nn[nH]n2)c1 | -2.12 | -0.96 | 0 | -3.06 | -3.35 | -6.34 | -0.68 | 2.78 | 1.31 |  |
| CCN1CCC(CC(=O)Nc2n[nH]c3nc(-c4cccs4)c(Br)cc23)CC1 | 9.52 | 5.84 | 37 | 0.96 | 2.52 | 30.9 | 70.8 | -1.44 | 2.75 | 0.48 |
| CCn1c(-c2nonc2N)nc2cncc(C(=O)N3CCNCC3)c21 | 0.54 | 2.78 | 3.57 | 0.79 | 1.06 | -0.98 | 3.06 | 2.04 | 5.8 | 2.42 |
| COc1ccc2cc(-c3c(-c4ccncc4)nc(-c4ccc([S+](C)[O-])cc4)n3C)ccc2c1 (stereo not drawn) | -0.42 | 2.74 | 2.79 | 0.96 | 1.53 | -3.35 | -1.41 | 0.22 | 1.33 | 0.91 |
| CCCN1CCC(Oc2cc(Nc3nc(Nc4cccc(F)c4C(N)=O)c4cc[nH]c4n3)c(OC)cc2Cl)CC1 | 1.54 | 0.37 | 3.08 | 0.2 | 0.45 | 0.9 | 2.04 | 9.9 | 49.3 | 0.11 |
| O=C1NC(=O)C(N2CCc3ccccc32)=C1c1ccc(Cl)cc1 | 0.23 | 3.68 | 5.74 | 2.06 | 2.74 | -3.76 | 5.39 | -0.03 | 0.46 | 2.68 |
| COc1cc(C)c(NC(=O)CN(C)C)cc1Nc1nc(Nc2cccc(F)c2C(N)=O)c2cc[nH]c2n1 | 0.15 | 0.8 | 1.16 | -0.59 | -1.89 | -0.3 | 3.87 | 45.4 | 88.8 | 1.76 |
| Fc1cccc(COc2ccc(Nc3ncnc4cc(-c5ccc[nH]5)sc34)cc2Cl)c1 | -1.23 | -1.38 | 1.79 | -2.8 | -0.09 | -9.87 | -4.56 | 0.06 | -0.33 | -2.46 |
| NC(=O)c1cccc(Nc2nccc(Nc3cccc4[nH]ncc34)n2)c1 | 23.7 | -0.82 | 5.05 | 1.84 | 14.1 | 0.2 | 0.3 | 1.19 | 27.8 | 0.15 |
| COc1cc(C=NNc2ncnc3c2cnn3-c2ccccc2)ccc1O | 12.7 | 3.09 | 18.6 | 4 | 24.5 | 4.2 | 21.7 | 3.39 | 9.02 |  |
| O=C1Nc2ccc(C(=O)c3ccco3)cc2C1=Cc1cc(Cl)c(O)c(Cl)c1 | -0.28 | 3.32 | 7.07 | 1.97 | 6.39 | 3.35 | 7.37 | 64.6 | 95.7 | 22.3 |
| Fc1cccc(COc2ccc(Nc3ncnc4sc(-c5cccs5)cc34)cc2Cl)c1 | 0.05 | 0.35 | 2.13 | 0.55 | 1.81 | -0.81 | 0.5 | 1.58 | 1.69 | 0.66 |
| CC1=C(C(=O)Nc2ccc3[nH]ncc3c2)C(c2ccc(F)cc2)NC(=O)N1 (stereo not drawn) | -0.84 | 1.79 | 4.05 | 0.41 | 3.23 | -2.46 | 4.38 | -0.24 | 0.68 | 3.34 |

| SMILES | inhibition [1] [%] | inhibition [2] [%] | inhibition [3] [%] | inhibition [4] [%] | inhibition [5] [%] | inhibition [6] [%] | inhibition [7] [%] | inhibition [8] [%] | inhibition [9] [%] | inhibition [10] [%] |
| --- | --- | --- | --- | --- | --- | --- | --- | --- | --- | --- |
| CS(=O)(=O)CCNCc1nc(-c2ccc3ncnc(Nc4ccc(F)c(Cl)c4)c3c2)cs1 | -2.13 | 0.51 | 0.73 | 0.12 | 0.38 | 6.34 | -1.47 | 0.29 | 2.89 | -0.05 |
| COc1ccc(-c2ccncc2)cc1C(N)=O | -1.43 | 3.41 | 3.66 | 0.56 | 1.7 | -5.08 | 0.48 | 0.6 | 2.96 | 2.01 |
| O=C1NC(=O)C(c2cccc(Cl)c2)=C1Nc1ccc(O)c(Cl)c1 | 6.94 | 2.23 | 13.9 | 1.36 | 7.25 | -3.15 | 12.6 | 4.59 | 26.1 | -0.5 |
| Cc1ccc(C(=O)NC2CCCCC2)cc1-c1ccc(C(=O)NCC2CC2)cc1 | 0.7 | 2.37 | 2.51 | 1.19 | 1.18 | 3.79 | 0.76 | 2.01 | 2.19 | 0.94 |
| NC(=O)c1ccc(-c2nc(-c3ccccn3)c(-c3ccc4c(c3)OCO4)[nH]2)cc1 | -1.06 | 1.33 | 1.94 | 0.55 | 0.87 | 1 | -1.82 | 1.23 | 1.07 | -1.49 |
| CS(=O)(=O)CCN(CC#N)Cc1ccc(-c2ccc3ncnc(Nc4ccc(OCc5cccc(F)c5)c(Cl)c4)c3c2)o1 | -2.66 | -2.96 | -1.43 | -3.58 | -2.47 | -5.97 | -4.69 | 1.05 | 0.64 | -3.63 |
| CN(C)c1cc2c(Nc3ccc4nc(Cc5ccccc5)[nH]c4c3)ncnc2cn1 | -2.11 | 3.33 | 3.46 | 1.02 | 1.2 | 1.12 | 3.91 | 2.08 | 1.7 | 2.14 |
| Nc1nc(-c2ccccn2)c(-c2ccc3ncccc3n2)s1 | 0.5 | 3.41 | 4.48 | 1.28 | 2.86 | 6.73 | 7.75 | -0.01 | 0.69 | 2.95 |
| O=C1NC(=O)C(c2ccc(Cl)cc2)=C1Nc1ccc(Cl)c(C(=O)O)c1 | 1.13 | 0.08 | -0.02 | 0.36 | 1.75 | 4.89 | 5.18 | -0.15 | 1.55 | 1.39 |
| COc1cc2ncn(-c3cc(OCc4ccccc4C(F)(F)F)c(C(N)=O)s3)c2cc1OC | -0.14 | -1.16 | 1.16 | -3.58 | -1.09 | -3.21 | -1.7 | 1.94 | 6.82 | -2.62 |
| CCn1c(-c2nonc2N)nc2c(N3CCCC3)nccc21 | -0.6 | 15.6 | 4.7 | 1.73 | 4.5 | -2.76 | 2.52 | -0.76 | -0.67 | 1 |
| CS(=O)(=O)Nc1ccc(N/C=C2\C(=O)Nc3ccccc32)cc1 | 17.4 | 1.6 | 15 | 6.34 | 39.8 | 12.9 | 59.4 | -0.68 | 3.62 | 0.94 |
| Cc1ccc(NC(=O)c2ccnc(N3CCCC3)c2)cc1-c1ccc(C(=O)NCC2CC2)cc1 | -0.38 | 0.83 | 4.63 | 2.54 | 3.21 | -7.97 | -0.52 | 3.05 | 1.8 | -1.85 |
| CC(C)=Cc1cccc2c1/C(=N/Nc1ccc(S(N)(=O)=O)cc1)C(=O)N2 | 99.1 | 34.3 | 68.9 | 39.7 | 73.3 | 63.6 | 91.4 | 1.69 | 7.38 | -6.71 |
| NS(=O)(=O)c1ccc(N/N=C2\C(=O)Nc3ccc(C(=O)NCCc4c[nH]cn4)cc32)cc1 | 81.3 | 14.4 | 56.4 | 48.3 | 84.4 | 14.9 | 55.9 | 46.5 | 91.9 | 4.48 |
| COc1ccc(COc2ccc(Cc3cnc(N)nc3N)cc2OC)cc1 | 1.92 | 1.7 | 3.6 | 2.15 | 2.03 | 1.93 | 3.33 | 2.03 | 1.66 | -0.25 |
